In the OligoGym collection:
Also: reference of the scale not given here.

What follows are sequences tested against SLC6A17 (assay: pooled miR-30 sensor sort-seq; sequence = guide strand). Settings: shRNA.
With TTTCTCAGCATTCTCGACCACA the sensor-assay potency score (higher = more potent) was -0.65. TTCTTGGTTCCATAAATCCAGG gave a sensor-assay potency score (higher = more potent) of -1.41. With TATAGTAGAGTGTCTCTCCTGG the sensor-assay potency score (higher = more potent) was 0.772. In the case of ATATATAGTGCCACACACCGAT, the sensor-assay potency score (higher = more potent) is reported as 0.0995. TAGTGCCACACACCGATGCTGC was tested, and the sensor-assay potency score (higher = more potent) was -1.34. Work on TTGTAGGACACGGAGAGGGTGT yielded a sensor-assay potency score (higher = more potent) of -0.674. In the case of TTCTCGACCACACACTTCTCAT, the sensor-assay potency score (higher = more potent) is reported as -1.03.

What follows are sequences tested against SLC6A18 in the same assay as above. Settings: shRNA.
TTGTATCTCAGTGGCTTCCAGA was tested, and the sensor-assay potency score (higher = more potent) was -0.724. TAAACGACACCCACAACCTCGA gave a sensor-assay potency score (higher = more potent) of -0.526. TAGAGCTTCTCCTGACGCGAGG was tested, and the sensor-assay potency score (higher = more potent) was -1.31. TTGTCGAAAATCTCCAGCCAGT gave a sensor-assay potency score (higher = more potent) of -1.14. ATTAGTTGCTTTGAACCCCAGG showed a sensor-assay potency score (higher = more potent) of -0.521. Sequence TGAACAAGTAGATGAGTCCTTT has a sensor-assay potency score (higher = more potent) of -0.149. Work on ATGGTGTTGTAGTACAGGCTGA yielded a sensor-assay potency score (higher = more potent) of -0.98. TGAAGTAAATCACCTTCCCTGT showed a sensor-assay potency score (higher = more potent) of -0.768. In the case of ATTGTCGAAAATCTCCAGCCAG, the sensor-assay potency score (higher = more potent) is reported as -0.569. For TTCAGTGTCTGCCGGTACCAGA, the sensor-assay potency score (higher = more potent) was -1.1. TTGTAGTACAGGCTGATCAGGA gave a sensor-assay potency score (higher = more potent) of -0.436.

The sequences below were run against SLC6A3 in the same assay as above. Settings: shRNA.
For TATTCTTGTAAACAAAAACTGC, the sensor-assay potency score (higher = more potent) was -1.01. With TTTTGTAGCACAGGTAGGGGAA the sensor-assay potency score (higher = more potent) was -0.466. TTCGCAAACATAAAAACTGTTG was tested, and the sensor-assay potency score (higher = more potent) was -1.05. ATCTGCTGGATGTCGTCGCTGA showed a sensor-assay potency score (higher = more potent) of -0.478. Work on TTGTTGGTGAACTTGTTGTAGC yielded a sensor-assay potency score (higher = more potent) of -0.855. TTACAGCAACACAAGACACGGC gave a sensor-assay potency score (higher = more potent) of 0.179. TTTTTGTAGCACAGGTAGGGGA gave a sensor-assay potency score (higher = more potent) of -0.961. In the case of TTGGTGAACTTGTTGTAGCTGG, the sensor-assay potency score (higher = more potent) is reported as 0.547. For TATTGATGTGGCACGCACCTGA, the sensor-assay potency score (higher = more potent) was -0.154. For TTTCCTGGTGAGACATACCAGG, the sensor-assay potency score (higher = more potent) was -1.03. In the case of TAGCAGTTGTTGGTGAACTTGT, the sensor-assay potency score (higher = more potent) is reported as -0.216. Work on TAGATGATGAAGATCAGCCCTG yielded a sensor-assay potency score (higher = more potent) of -0.145.

What follows are sequences tested against SLC7A11 in the same assay as above. Settings: shRNA.
Sequence TTCTTCAGTAACAAAGTTGAGG has a sensor-assay potency score (higher = more potent) of -0.835. For TAATACTTGAATCTCTTCCTGA, the sensor-assay potency score (higher = more potent) was 0.636. For TAATGGACCAAAGACTTCCAAA, the sensor-assay potency score (higher = more potent) was -1.33. Work on TAATTAGCTGCATAACTCCAGG yielded a sensor-assay potency score (higher = more potent) of -0.703. Sequence TTAATTAGCTGCATAACTCCAG has a sensor-assay potency score (higher = more potent) of 0.313. In the case of TTTAGGACCATCACTACAGTTA, the sensor-assay potency score (higher = more potent) is reported as -0.265. Sequence TACTTCTTCAGTAACAAAGTTG has a sensor-assay potency score (higher = more potent) of -0.481. Work on TTTGTATCGAAGATAAATCAGC yielded a sensor-assay potency score (higher = more potent) of -1.16. In the case of TTCAGTAACAAAGTTGAGGTAA, the sensor-assay potency score (higher = more potent) is reported as 0.0391. TAAAGTTCTGCGTTTGACCTTT showed a sensor-assay potency score (higher = more potent) of 0.169.
